According to ChEMBL document CHEMBL3988442, “University of Dundee, Small-Polar-MMV Screening Library” (2021):
The campaign covered roughly 48,000 compounds. About 13,000 (27%) showed an effect of 50% or more. The list shows a part of the results.

Test system: Wolbachia pipientis
Test: Anti-Wolbachia Cell-Based Screen
Assay type: functional
Parameters: scale not given: in the data most compounds retested in dose-response had high values
Conditions: 5 µM

SMILES | Percent Effect
O=C(O)C(F)(F)F.c1ccc(CN2CCc3ncnc(C4CC4)c3CC2)cc1 | 85.35%
Cc1cccc(CN2C(=O)CCC23CCN(C(=O)N2CCCC2)CC3)n1.O=C(O)C(F)(F)F | 96.5%
O=C(Cc1ccsc1)N1CCCC(CNS(=O)(=O)Cc2ccccc2)C1 (centres undefined) | -10.03%
Cc1cc(C)n(C2CN(c3nc(-c4ccncc4)nc4c3CCC4)C2)n1 | -1.448%
CCOCCCC(=O)Nc1[nH]nc(-c2ccncc2)c1C | 17.32%
CCc1nc(CN2CCCN(C(=O)COC)CC2)cs1 | 6.894%
CC(=O)N1CCC(C(=O)NC2CC(C)(C)Oc3cc(C)ccc32)CC1 (centres undefined) | -7.853%
CC(C)n1ccnc1C1CCN(Cc2ccc(Cl)s2)CC1 | -8.213%
CC(C)CC(NC(=O)c1cc(C2CC2)n[nH]1)c1ncnn1C (centres undefined) | -18.23%
NC(=O)C1Cn2ccnc2C2(CCN(C(=O)NC3CCCC3)CC2)O1.O=C(O)C(F)(F)F (centres undefined) | 99.21%
Cc1ccc(C(=O)Nc2ccn(CCC(N)=O)n2)cc1 | 10.52%
CCC1CN(CC(=O)NC2(C#N)CCCC2)CCN1CCOC (centres undefined) | 2.566%
CCc1noc(C(C)N2CCOCC2)n1 (centres undefined) | 1.305%
Cc1ccc(C(=O)N2C[C@@H]3CCCO[C@@H]3[C@H](N3CCOCC3)C2)cn1.O=C(O)C(F)(F)F.O=C(O)C(F)(F)F | -9.984%
Cn1ccc2c(-c3cc(N4CCCCC4)ncn3)ccnc21 | 102.2%
CC(C)N(C)C(=O)c1ccc(CNc2ncc(C#N)cc2Cl)cc1 | -8.928%
CNC(=O)CS(=O)(=O)Cc1cc(Cl)c2c(c1)OCCCO2 | 7.566%
CC(Cn1cccn1)C(=O)N1CCC(Nc2cccnn2)CC1 (centres undefined) | -6.529%
CCC(C)(NCC(=O)Nc1nc(C)cs1)c1nc(C)cs1 (centres undefined) | -9.944%
c1cc(CN2CCC(CCn3cccn3)CC2)cc(Cn2cccn2)c1 | -8.775%
CC(C)N(C)C(=O)C1=NOC2(CCN(C(=O)c3ccncc3)C2)C1 (centres undefined) | 5.935%
Cc1ccc(NC(=O)Cc2c(C)nc3c(c2C)c(=O)[nH]n3C)cc1F | -4.371%
CCOC(=O)CC1(Nc2nc(C)nc3c2cnn3C)CCCCC1 | 107.9%

SMILES | Percent Effect
CC(SCCC(=O)NC(N)=O)c1cccc(F)c1 (centres undefined) | -9.647%
Cc1csc(-c2cccc(NC(=O)N3CCOCC3)c2)n1 | -7.869%
COc1ccc(CC(=O)N2CCCC2Cn2cc(C)cn2)cc1OC (centres undefined) | 112.4%
COc1ccc(-c2nccnc2C2CCN(C(C)=O)CC2)cc1 | -14.84%
COCC(=O)N1CCc2[nH]c(=O)ccc2C1 | -6.404%
O=C(CNCC1(O)CCCN(Cc2cccc(F)c2F)C1=O)NC1CC1 (centres undefined) | -1.283%
Cc1cc(CN(C)CCC(O)c2ccccc2)nn1C (centres undefined) | -3.114%
Cc1nccn1C1CCCN(C(=O)c2ccc3c(c2)nc(C)n3C)C1 (centres undefined) | 109.3%
CCc1nc(C2CCCN2CC(=O)Nc2c(C)nn(C)c2C)no1 (centres undefined) | -9.932%
O=C1COc2ccc(S(=O)(=O)NCC3CCCO3)c3c2N1CCC3 (centres undefined) | -4.147%
NC(=O)Cn1c(SCc2noc(-c3ccsc3)n2)nnc1C1CC1 | 7.901%
Cc1cc(C[S+]([O-])CC(=O)NCc2cccc(Cl)c2)no1 (centres undefined) | 98%
CCO[C@@H]1CN(Cc2scnc2C)[C@@H]2CCCO[C@@H]21.O=C(O)C(F)(F)F.O=C(O)C(F)(F)F | -1.893%
O=C(NCc1cn2c(n1)CN(Cc1ccccn1)CC2)C1CCC1.O=C(O)C(F)(F)F.O=C(O)C(F)(F)F | -6.874%
Cc1cc(C(=O)N2CCCC(C)C2)ccc1NCc1nc(C(C)C)no1 (centres undefined) | 111.7%
O=C(C1CCCC1)N1CCN(Cc2nc(-c3ccco3)no2)CC1 | 3.823%
CC(C)CCN1CCN(Cc2nc(C3CC3)no2)CC1 | -1.38%
Cc1noc(C)c1CCC(=O)NC(C)c1nnc2n1CCCCC2 (centres undefined) | -4.207%
c1cc(CNCC2CNc3ccnn3C2)cc(OC2CCCCC2)n1 (centres undefined) | 87.88%
CCc1nc(C2CCCN2C(=O)c2nc(C)n3ccccc23)no1 (centres undefined) | -3.852%
Cc1nc(CNC(=O)NCc2ccc(OCC3CC3)nc2)cs1 | -6.746%
O=C(O)C(F)(F)F.O=C(O)C(F)(F)F.c1cncc(C2COC3(CCN(Cc4cccs4)CC3)C2)c1 (centres undefined) | 94.58%
CCS(=O)(=O)N1CCC(c2nccn2Cc2ccncc2)CC1 | 17.72%

SMILES | Percent Effect
Cc1cnn(CC2CCCN2C(=O)c2ccc(OC(C)C)nc2)c1 (centres undefined) | -7.33%
CC1CCCN(CCNC(=O)c2ccn(-c3ccccc3)n2)C1 (centres undefined) | -2.104%
CCc1nnc2n1CCN(C(=O)Cc1csc(-c3ccco3)n1)C2 | -5.069%
Cc1cccc(S(=O)(=O)N2Cc3c(CN(C)C)nn(C)c3C2)c1 | -7.774%
c1cc2c(cc1-c1noc3c1CN(C1CCC1)CC3)OCO2 | -7.391%
COc1cccc2c1CCC2NC(=O)NCc1csc(N(C)C)n1 (centres undefined) | 7.815%
CN(CCCc1cc(-c2ccccc2)n[nH]1)C(=O)CCCn1cncn1 | 1.593%
O=C(CCCc1nc(C2CC2)no1)N1CCCC(c2ccn[nH]2)C1 (centres undefined) | -3.493%
CC(C)(C)c1cc(CN2CCOC(CCc3ccccc3)C2)n[nH]1 (centres undefined) | 14.18%
NC(=O)C1CCN(c2nc3nccc(-c4ccccc4)c3c(=O)[nH]2)CC1 | -1.836%
Cc1cc(C)c(C(=O)NC(c2nnc3n2CCNCC3)C(C)C)c(C)c1 (centres undefined) | -5.156%
O=C(N[C@@H]1CN(Cc2ccc3cc[nH]c3c2)C[C@H]1O)c1cnccn1 | 102.1%
CCn1cc(CN2CCC(CNC(C)=O)CC2)cc1C#N | 3.567%
COCCCNS(=O)(=O)c1cc(C)sc1C | 1.598%
CN(C)[C@@H]1CCN(S(C)(=O)=O)[C@H]1Cc1ccccc1 | 99.96%
O=S(=O)(Cc1ccc(F)c(Cl)c1)NC(CO)c1ccco1 (centres undefined) | -13.92%
CCN1CCOCC12CCN(c1ccc(C#N)cc1)CC2.O=C(O)C(F)(F)F | -6.455%
O=C1CCC(=O)N1c1nn(Cc2ccccc2Cl)cc1Cl | 119%
Cc1ccc(N2CCC(CCN3CCCC3=O)CC2)nn1 | 86.49%
Cn1cccc1CN1CCC2(CCCN(C(=O)Cc3cccnc3)C2)C1 (centres undefined) | 5.928%
C[C@H](c1ccc(Cl)cc1)n1c(C2CC2)n[nH]c1=O | -27.24%
CN(Cc1cc(Br)cn1C)C(=O)c1cccnc1 | -11.61%
c1cc(CNCc2cccc3c2OCCO3)cc(Cn2cncn2)c1 | 82.82%
